Compounds with a hit are over-represented: about 14% of the library has one in this group of screens.
Shiga toxin inh: inhibitors of Shiga toxin in Vero cells. 9.2% of 290,000 active. inhibition, % at 38.7 µM. Vero cells, Shiga toxin protein synthesis inhibition reporter; in the data active = inhibition mostly above about 28%, no sharp cut-off; inactive = mostly below about 43%; also: 0% is about no effect
NS1 function inh: inhibitors of influenza NS1 protein function; 0.4% of 270,000 active; Potency, µM (titrated, usually from 46.1 µM), for inactives: top-dose activity, positive = more growth; AID 2326; calls by dose curve; also: potency is read from the fitted curve at half-maximal effect; actives are rising curves; nearly all actives have a fitted effect of over 50% in size
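S. cerevisiae expressing influenza A NS1, grown in glucose, washed, then diluted 1:100 into pH 6.0 -URA galactose medium with 23 nl compound. Growth recovery read as OD600; NS1-free strain serves as control.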
LmPK inhibitor: inhibitors of Leishmania mexicana pyruvate kinase. Q27686. AID 1721. 0.37% of 290,000 active. Potency, µM (top dose mostly 57.5 µM), for the others: at the highest dose activity change, negative = inhibition, most hits filed as inhibitors. purified LmPK, Kinase-Glo ATP luminescence, 1 h; also: potency is read from the fitted curve at half-maximal effect; % is scaled to controls: 0 for no effect and ±100 for the full control effect
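qHTS format; LmPK 0.1 nM; substrates PEP 0.5 mM and ADP 0.1 mM. One-hour room-temperature incubation, then coupled luciferase luminescence; 0.5 nM enzyme wells mark activation.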
Giardia FBPA inh: blocks Giardia fructose-bisphosphate aldolase activity; Potency, µM (titrated, usually from 59.6 µM), for inactives: at the highest dose activity, negative = inhibition, actives largely listed as inhibitors; purified Giardia FBPA; AID 2451; 0.71% of 290,000 active; also: potency is read from the fitted curve at half-maximal effect; % is scaled to controls: 0 for no effect and ±100 for the full control effect; nearly all actives have a fitted effect of over 55% in size
Target sequence (A8B2U2 whole entry, looked up): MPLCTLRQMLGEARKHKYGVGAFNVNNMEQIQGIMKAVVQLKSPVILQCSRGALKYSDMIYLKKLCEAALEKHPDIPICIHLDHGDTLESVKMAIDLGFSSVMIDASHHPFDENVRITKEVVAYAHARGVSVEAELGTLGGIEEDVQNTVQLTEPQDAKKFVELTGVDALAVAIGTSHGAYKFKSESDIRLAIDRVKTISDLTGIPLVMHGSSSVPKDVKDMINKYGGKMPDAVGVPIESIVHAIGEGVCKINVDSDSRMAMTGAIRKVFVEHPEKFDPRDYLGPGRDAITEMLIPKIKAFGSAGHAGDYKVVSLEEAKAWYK
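Giardia FBPA (40 nM reagent) was preincubated 10 min at RT with compound (up to 57.5 uM final), then substrate plus GAPDH/TPI/NAD/arsenate coupling system with diaphorase/resazurin was added; resorufin fluorescence (525/598 nm) was read after 20 min.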
CHX counter: affects cycloheximide protein synthesis inhibition readout, counter-screen. cell reporter, cycloheximide protein synthesis inhibition counterscreen. max response, %. 12% of 300,000 active; in the data active = max response mostly above about 13%, no sharp cut-off; inactive = mostly below about 14%; also: read at 38.3 µM for the half of the compounds with a filed dose; 0% is about no effect
The depositor's hits bear a star; i = inactive; ? = inconclusive; nt = no result shown; + = active, no number; [ ] = dose if it differs, or a comment. Unless noted, calls follow the shape of the dose curve; as a rule, active = well fitted curve in the direction sought with a large enough effect; inconclusive = small, poorly fitted or top-dose-only effect, or another doubt; inactive = no such curve, though single readings can be large; an effect the other way counts as inactive or inconclusive.

SMILES | Shiga toxin inh | NS1 function inh | LmPK inhibitor | Giardia FBPA inh | CHX counter
S=c1[nH]nc(Cc2cccc3ccccc23)n1-c1ccccc1 | 15 | -3% | 14µM* | -16% | -3
O=C(/C=C/c1cccc2ccccc12)N1CCOCC1 | 86* | -4% | -5% | 1% | 32*
CSc1ccc(C2N=C(c3ccccc3)NO2)cc1 (centres undefined) | 114* | 0% | 1% | -18% | 41*
COc1ccc(C(=O)NC(=S)NC2CCSC2=O)cc1 (centres undefined) | 27* | 29% | -3% | -9% | 14
CCCCC(=O)N/C(N)=N/c1nc2ccccc2o1 | 36* | 0% | 2% | 3% | 43*
Cc1ccc(NC(=O)NCCN2C(=O)C3C4C=CC(C4)C3C2=O)cc1 (centres undefined) | 134* | 4% | 3% | 1% | 112*
Cc1cc(/C=C2\SC(=S)NC2=O)cc(C)c1O | 37 | 7% | ? | 17% | 15*
Cc1cc(NCC2CCCCC2)nc2ccccc12 | 51* | -17% | -10% | 8% | 38*
Cc1ccc(N2CCN(C(=O)c3cc(COc4c(C)cccc4C)on3)CC2)c(C)c1 | -30 | ? | -12% | nt | 8
Cc1noc(C)c1C(=O)N1CCC2(CCCN(Cc3nccs3)C2)CC1 | nt | nt | nt | 5% | nt
N#Cc1ccc(CN2CC[C@@]3(CCCN(C(=O)c4cccc(F)c4)C3)C2)cc1 | nt | nt | nt | -1% | nt
C[C@@H](C(=O)Nc1ccc2c(c1)OCO2)n1c(=O)[nH]c2ccccc2c1=O | 29* | 8% | 4% | 3% | 14
CCCCc1nc(SCc2ccc([N+](=O)[O-])cc2)n[nH]1 | 23 | 0% | -1% | -14% | -3
Cc1ccc(C(=O)ONc2ccc(N=O)cc2)cc1 | 85* | 2% | 10µM* | -7% | 46*
N#Cc1nc(COc2ccc(Cl)cc2)oc1NCc1ccc2c(c1)OCO2 | -25 | -5% | -6% | -5% | 4
COc1cc(SC)ccc1C(=O)OCC(=O)NC(=O)NC(C)C | -7 | 2% | 0% | 6% | 17*
Clc1ccccc1OCc1nc(-c2ccncc2)no1 | 86* | -67% | 3% | -1% | 49*
Cc1ccccc1-c1cc(NCc2ccccc2)ncn1 | nt | nt | nt | -4% | nt
OCCN1CCN(C(=S)Nc2ccccc2)CC1 | -8 | nt | 2% | ? | -1
Fc1cccc(Cl)c1CSC1=NCCS1 | 62* | 7% | 2% | -12% | 35*
Cc1ccccc1N1CCN(C(=O)c2ccc(Oc3ccc(C(F)(F)F)cn3)cc2)CC1 | -3 | 5% | -3% | -2% | -3
Cn1c(=O)c2c(ncn2CC(=O)Nc2nc3ccc(F)cc3s2)n(C)c1=O | 31 | 10% | 4% | 4% | 13*
CC1(C)OC(=O)C(=NNc2ccc(Br)cc2)C(=O)O1 | 115* | -7% | -1% | -9% | 31*
COc1ccccc1CNC(=O)C(=O)Nc1nccs1 | 50 | -1% | 8% | 2% | -2
Cc1nc(NC(=O)c2cncc(Br)c2)ccc1Br | nt | -6% | 3% | 3% | 10
SMILES | Shiga toxin inh | NS1 function inh | LmPK inhibitor | Giardia FBPA inh | CHX counter
Cc1cc2n(n1)C(c1ccc3c(c1)OCO3)Nc1ccccc1-2 (centres undefined) | -2 | -28% | 6% | -3% | 11
COc1ccccc1N1CCN(C2CC(=O)N(c3ccc(F)cc3)C2=O)CC1 (centres undefined) | 3 | ? | -3% | 15% | -1
COc1ccc(OCCC(=O)NC2=NCCS2)cc1 | 62 | -9% | 1% | 2% | 27*
COc1ccc(C)cc1S(=O)(=O)N(CC(=O)NC1CCCC1)c1ccc(F)cc1 | -3 | -1% | -8% | nt | -1
O=C(N=C1SC2CS(=O)(=O)CC2N1Cc1ccccc1Cl)C1CCCO1 (centres undefined) | -5 | -9% | 0% | 8% | 8
Cc1nc2ccc(NC(=O)C3COc4ccccc4O3)cc2s1 (centres undefined) | 85* | 0% | -1% | -1% | 41*
CC(=O)OC[C@@H]1O[C@H](C/C=N\OC[C@@H](O)[C@H]2O[C@H]3OC(C)(C)O[C@H]3[C@@H]2O)C=C[C@@H]1OC(C)=O | nt | nt | nt | 3%[12.9 µM] | nt
CS(=O)(=O)c1ccc2nc(NC(=O)CCC(=O)c3cccs3)sc2c1 | 45 | 21% | 4% | -6% | 17*
C/C(CCN1CCCc2nc(C)c(C)cc21)=N\OC[C@@H](C)[C@H](OCc1ccccc1)C(C)C | nt | nt | nt | 0%[12.9 µM] | nt
O=C1CC[C@H](O)CCN1[C@H](CSc1ccccc1)Cc1ccccc1 | 7 | 7% | 5% | -13% | 5
O=C(NC1CCCC1)C(c1ccccc1F)N(C(=O)c1csnn1)c1ccccc1 (centres undefined) | -3 | -4% | 5% | 1% | -4
CCOc1cccc(Nc2ccc([N+](=O)[O-])cn2)c1 | nt | -39% | -2% | 0% | 29*
Cc1ccc(-c2nc3ccsc3c(=O)[nH]2)cc1 | 103* | -5% | 0% | 2% | 42*
Cc1oc(-c2ccc(-c3ccccc3)cc2)nc1CN(CCO)C(C)C | 32 | -12% | 6% | -9% | 37*
Cc1c(C(=O)N2CCCCC2)c(S(=O)(=O)N2CCC(C)CC2)c(C)n1C | -13 | 0% | 7% | 8% | 2
COc1cccc(N(CC(=O)NC2CCCCC2)C(=O)CCCC(=O)Nc2ccccn2)c1 | 6 | 6% | 3% | -2% | -1
COC(=O)CCC(=O)OC1(C)C(=O)C=C2C=C(CCCNC(=O)OC(C)(C)C)OC=C2C1=O (centres undefined) | nt | nt | nt | -4% | nt
CC(=O)Nc1ccc(C(=O)OCc2ccccc2Cl)cc1 | 64* | -71% | 1% | 10% | 42*
N/C(=N\OC(=O)/C=C/c1ccccc1)c1ccccc1 | 92* | -184% | 14µM* | -1% | 35*
Nc1c(C(=O)c2ccc(Br)s2)oc2ccccc12 | 37 | -70% | -1% | -3% | 23*
CNC(=S)N1N=C(c2ccc(Br)cc2)CC1c1ccc(Br)cc1 (centres undefined) | -3 | 10% | 9% | 3% | -2
COCCCN=Cc1c(C)[nH]n(-c2ccc(Br)c(C)c2)c1=O | 38* | -4% | 1% | -11% | 49*
COC(=O)c1c(C)[nH]c(C(=O)/C=C/c2ccccc2Cl)c1C | 105* | 13% | -1% | 2% | 61*
Cc1ccc(N/C=C/C(=O)C(C)(C)C)c(O)c1 | 68* | 8% | 0% | -25% | 62*
Cc1c(C(=O)OC2CCC(C)CC2)[nH]c2c1C(=O)CCC2 (centres undefined) | 76* | -60% | -2% | 0% | 43*
O=C(NNC(=O)c1ccccc1Br)c1ccc(Cl)cc1 | 21 | -1% | -1% | -3% | 6
CC(=O)N1CC[C@@H]2CC(=O)CC[C@@H]21 | i | nt | nt | 0%[136 µM] | 1
